{"source": "paper PMC5540273", "about": "(PLoS ONE, 2017)", "key": {"GRK4": {"tested_on": "GRK4", "conditions": "concentration: 1 μM, replicates: in singlicate, n = 1"}, "GRK7": {"tested_on": "GRK7", "conditions": "concentration: 1 μM, replicates: in singlicate, n = 1"}, "GSK3A": {"tested_on": "GSK3A", "conditions": "concentration: 1 μM, replicates: in singlicate, n = 1"}, "GSK3B": {"tested_on": "GSK3B", "conditions": "concentration: 1 μM, replicates: in singlicate, n = 1"}, "HASPIN": {"tested_on": "T1, HASPIN", "T1 construct": "gene GSG2", "conditions": "concentration: 1 μM, replicates: in singlicate, n = 1"}, "HCK": {"tested_on": "HCK", "conditions": "concentration: 1 μM, replicates: in singlicate, n = 1"}, "HIPK1": {"tested_on": "HIPK1", "conditions": "concentration: 1 μM, replicates: in singlicate, n = 1"}, "HIPK2": {"tested_on": "HIPK2", "conditions": "concentration: 1 μM, replicates: in singlicate, n = 1"}, "HIPK3": {"tested_on": "HIPK3", "conditions": "concentration: 1 μM, replicates: in singlicate, n = 1"}, "HIPK4": {"tested_on": "HIPK4", "conditions": "concentration: 1 μM, replicates: in singlicate, n = 1"}, "HPK1": {"tested_on": "HPK1", "conditions": "concentration: 1 μM, replicates: in singlicate, n = 1"}, "HUNK": {"tested_on": "HUNK", "conditions": "concentration: 1 μM, replicates: in singlicate, n = 1"}, "ICK": {"tested_on": "ICK", "conditions": "concentration: 1 μM, replicates: in singlicate, n = 1"}, "IGF1R": {"tested_on": "IGF1R", "conditions": "concentration: 1 μM, replicates: in singlicate, n = 1"}, "IKK-alpha": {"tested_on": "T2, IKK-alpha", "T2 construct": "gene CHUK", "conditions": "concentration: 1 μM, replicates: in singlicate, n = 1"}, "IKK-beta": {"tested_on": "T3, IKK-beta", "T3 construct": "gene IKBKB", "conditions": "concentration: 1 μM, replicates: in singlicate, n = 1"}, "IKK-epsilon": {"tested_on": "T4, IKK-epsilon", "T4 construct": "gene IKBKE", "conditions": "concentration: 1 μM, replicates: in singlicate, n = 1"}, "INSRR": {"tested_on": "INSRR", "conditions": "concentration: 1 μM, replicates: in singlicate; n = 1"}, "INSR": {"tested_on": "INSR", "conditions": "concentration: 1 μM, replicates: in singlicate; n = 1"}, "IRAK1": {"tested_on": "IRAK1", "conditions": "concentration: 1 μM, replicates: in singlicate, n = 1"}}, "note": "Values joined by “and” are separate entries in the source; they are usually repeats but may differ in a detail not shown here. Equal values may be shown once. Read-outs that look alike come from different tables or passages of the source.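 Also: KINOMEscan kinase panel screen.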"}
{"smiles": "Cc1nnc(-c2ccc(C)c(-c3ccc(C(=O)Nc4ccc(NS(C)(=O)=O)cc4)cc3)c2)o1", "note": "[GW702865]", "values": [{"measurement": "%Inh", "setting": "GRK4", "value": 0, "unit": "%"}, {"measurement": "%Inh", "setting": "GRK7", "value": 0, "unit": "%"}, {"measurement": "%Inh", "setting": "GSK3A", "value": 5, "unit": "%"}, {"measurement": "%Inh", "setting": "GSK3B", "value": 0, "unit": "%"}, {"measurement": "%Inh", "setting": "HASPIN", "value": 46, "unit": "%"}, {"measurement": "%Inh", "setting": "HCK", "value": 0, "unit": "%"}, {"measurement": "%Inh", "setting": "HIPK1", "value": 0, "unit": "%"}, {"measurement": "%Inh", "setting": "HIPK2", "value": 0, "unit": "%"}, {"measurement": "%Inh", "setting": "HIPK3", "value": 12, "unit": "%"}, {"measurement": "%Inh", "setting": "HIPK4", "value": 0, "unit": "%"}, {"measurement": "%Inh", "setting": "HPK1", "value": 0, "unit": "%"}, {"measurement": "%Inh", "setting": "HUNK", "value": 15, "unit": "%"}, {"measurement": "%Inh", "setting": "ICK", "value": 0, "unit": "%"}, {"measurement": "%Inh", "setting": "IGF1R", "value": 17, "unit": "%"}, {"measurement": "%Inh", "setting": "IKK-alpha", "value": 0, "unit": "%"}, {"measurement": "%Inh", "setting": "IKK-beta", "value": 0, "unit": "%"}, {"measurement": "%Inh", "setting": "IKK-epsilon", "value": 31, "unit": "%"}, {"measurement": "%Inh", "setting": "INSRR", "value": 0, "unit": "%"}, {"measurement": "%Inh", "setting": "INSR", "value": 0, "unit": "%"}, {"measurement": "%Inh", "setting": "IRAK1", "value": 17, "unit": "%"}]}
{"smiles": "Cl.Cl.Cl.Fc1ccc(-c2ncn(C3CCNCC3)c2-c2ccnc(Nc3ccccc3)n2)cc1", "note": "[SB-238039]", "values": [{"measurement": "%Inh", "setting": "GRK4; 1 µM", "value": "8% and 46%"}, {"measurement": "%Inh", "setting": "GRK7; 1 µM", "value": "0% and 37%"}, {"measurement": "%Inh", "setting": "GSK3A; 1 µM", "value": "57% and 10%"}, {"measurement": "%Inh", "setting": "GSK3B; 1 µM", "value": "47% and 17%"}, {"measurement": "%Inh", "setting": "HASPIN; 1 µM", "value": "58% and 0%"}, {"measurement": "%Inh", "setting": "HCK; 1 µM", "value": "65% and 34%"}, {"measurement": "%Inh", "setting": "HIPK1; 1 µM", "value": "29% and 64%"}, {"measurement": "%Inh", "setting": "HIPK2; 1 µM", "value": "31% and 30%"}, {"measurement": "%Inh", "setting": "HIPK3; 1 µM", "value": "8% and 0%"}, {"measurement": "%Inh", "setting": "HIPK4; 1 µM", "value": "17% and 0%"}, {"measurement": "%Inh", "setting": "HPK1; 1 µM", "value": "96.2% and 92.5%"}, {"measurement": "%Inh", "setting": "HUNK; 1 µM", "value": "61% and 0%"}, {"measurement": "%Inh", "setting": "ICK; 1 µM", "value": "0% and 34%"}, {"measurement": "%Inh", "setting": "IGF1R; 1 µM", "value": "37% and 0%"}, {"measurement": "%Inh", "setting": "IKK-alpha; 1 µM", "value": "34% and 0%"}, {"measurement": "%Inh", "setting": "IKK-beta; 1 µM", "value": "10% and 0%"}, {"measurement": "%Inh", "setting": "IKK-epsilon; 1 µM", "value": "0% and 3%"}, {"measurement": "%Inh", "setting": "INSRR", "value": 0, "unit": "%"}, {"measurement": "%Inh", "setting": "INSR", "value": 15, "unit": "%"}, {"measurement": "%Inh", "setting": "IRAK1; 1 µM", "value": "66% and 0%"}]}
{"smiles": "Cn1ccc2ncnc(Oc3ccc(NC(=O)Nc4ccncc4)c(Cl)c3)c21", "values": [{"measurement": "%Inh", "setting": "GRK4", "value": 19, "unit": "%"}, {"measurement": "%Inh", "setting": "GRK7", "value": 0, "unit": "%"}, {"measurement": "%Inh", "setting": "GSK3A", "value": 29, "unit": "%"}, {"measurement": "%Inh", "setting": "GSK3B", "value": 0, "unit": "%"}, {"measurement": "%Inh", "setting": "HASPIN", "value": 28, "unit": "%"}, {"measurement": "%Inh", "setting": "HCK", "value": 0, "unit": "%"}, {"measurement": "%Inh", "setting": "HIPK1", "value": 17, "unit": "%"}, {"measurement": "%Inh", "setting": "HIPK2", "value": 0, "unit": "%"}, {"measurement": "%Inh", "setting": "HIPK3", "value": 0, "unit": "%"}, {"measurement": "%Inh", "setting": "HIPK4", "value": 0, "unit": "%"}, {"measurement": "%Inh", "setting": "HPK1", "value": 0, "unit": "%"}, {"measurement": "%Inh", "setting": "HUNK", "value": 0, "unit": "%"}, {"measurement": "%Inh", "setting": "ICK", "value": 0, "unit": "%"}, {"measurement": "%Inh", "setting": "IGF1R", "value": 0, "unit": "%"}, {"measurement": "%Inh", "setting": "IKK-alpha", "value": 14, "unit": "%"}, {"measurement": "%Inh", "setting": "IKK-beta", "value": 16, "unit": "%"}, {"measurement": "%Inh", "setting": "IKK-epsilon", "value": 0, "unit": "%"}, {"measurement": "%Inh", "setting": "INSRR", "value": 0, "unit": "%"}, {"measurement": "%Inh", "setting": "INSR", "value": 11, "unit": "%"}, {"measurement": "%Inh", "setting": "IRAK1", "value": 8, "unit": "%"}]}
{"smiles": "COc1ccc(CNC(=O)NC2CCN(c3ccnc(Nc4ccc(OC)cc4)n3)C2)cc1", "note": "(stereo not shown) [GSK1379727]", "values": [{"measurement": "%Inh", "setting": "GRK4", "value": 4, "unit": "%"}, {"measurement": "%Inh", "setting": "GRK7", "value": 0, "unit": "%"}, {"measurement": "%Inh", "setting": "GSK3A", "value": 0, "unit": "%"}, {"measurement": "%Inh", "setting": "GSK3B", "value": 0, "unit": "%"}, {"measurement": "%Inh", "setting": "HASPIN", "value": 19, "unit": "%"}, {"measurement": "%Inh", "setting": "HCK", "value": 0, "unit": "%"}, {"measurement": "%Inh", "setting": "HIPK1", "value": 0, "unit": "%"}, {"measurement": "%Inh", "setting": "HIPK2", "value": 40, "unit": "%"}, {"measurement": "%Inh", "setting": "HIPK3", "value": 23, "unit": "%"}, {"measurement": "%Inh", "setting": "HIPK4", "value": 0, "unit": "%"}, {"measurement": "%Inh", "setting": "HPK1", "value": 38, "unit": "%"}, {"measurement": "%Inh", "setting": "HUNK", "value": 0, "unit": "%"}, {"measurement": "%Inh", "setting": "ICK", "value": 0, "unit": "%"}, {"measurement": "%Inh", "setting": "IGF1R", "value": 0, "unit": "%"}, {"measurement": "%Inh", "setting": "IKK-alpha", "value": 20, "unit": "%"}, {"measurement": "%Inh", "setting": "IKK-beta", "value": 10, "unit": "%"}, {"measurement": "%Inh", "setting": "IKK-epsilon", "value": 12, "unit": "%"}, {"measurement": "%Inh", "setting": "INSRR", "value": 0, "unit": "%"}, {"measurement": "%Inh", "setting": "INSR", "value": 0, "unit": "%"}, {"measurement": "%Inh", "setting": "IRAK1", "value": 28, "unit": "%"}]}
{"smiles": "Cc1cccc(-c2nc(-c3ccc(S(C)(=O)=O)cc3)sc2-c2ccncc2)c1", "values": [{"measurement": "%Inh", "setting": "GRK4", "value": 0, "unit": "%"}, {"measurement": "%Inh", "setting": "GRK7", "value": 31, "unit": "%"}, {"measurement": "%Inh", "setting": "GSK3A", "value": 0, "unit": "%"}, {"measurement": "%Inh", "setting": "GSK3B", "value": 3, "unit": "%"}, {"measurement": "%Inh", "setting": "HASPIN", "value": 0, "unit": "%"}, {"measurement": "%Inh", "setting": "HCK", "value": 11, "unit": "%"}, {"measurement": "%Inh", "setting": "HIPK1", "value": 8, "unit": "%"}, {"measurement": "%Inh", "setting": "HIPK2", "value": 0, "unit": "%"}, {"measurement": "%Inh", "setting": "HIPK3", "value": 15, "unit": "%"}, {"measurement": "%Inh", "setting": "HIPK4", "value": 4, "unit": "%"}, {"measurement": "%Inh", "setting": "HPK1", "value": 0, "unit": "%"}, {"measurement": "%Inh", "setting": "HUNK", "value": 0, "unit": "%"}, {"measurement": "%Inh", "setting": "ICK", "value": 0, "unit": "%"}, {"measurement": "%Inh", "setting": "IGF1R", "value": 7, "unit": "%"}, {"measurement": "%Inh", "setting": "IKK-alpha", "value": 0, "unit": "%"}, {"measurement": "%Inh", "setting": "IKK-beta", "value": 1, "unit": "%"}, {"measurement": "%Inh", "setting": "IKK-epsilon", "value": 0, "unit": "%"}, {"measurement": "%Inh", "setting": "INSRR", "value": 7, "unit": "%"}, {"measurement": "%Inh", "setting": "INSR", "value": 8, "unit": "%"}, {"measurement": "%Inh", "setting": "IRAK1", "value": 18, "unit": "%"}]}
